Records with an inconclusive call do not appear. Activity calls are given as the source filed them. Calls follow the shape of the full dose curve.
Legend:
[1] = target: Acetylcholinesterase (Homo sapiens) (UniProt P22303); experiment: Acetylcholinesterase (AChE) small molecule antagonists: colormetric cell-based qHTS assay (AID 1347395); also: nearly all actives have a fitted effect of over 30% in size
Outline: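 Endogenous AChE of human neuroblastoma SH-SY5Y cells was measured with an Ellman-type DTNB/acetylthiocholine mix. Compound pretreatment lasted 30 min at 37 C; substrate reaction ran 90 min at 37 C.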

[2] = target: Acetylcholinesterase (Homo sapiens) (UniProt P22303); experiment: Acetylcholinesterase (AChE) small molecule antagonists: enzyme-based qHTS assay (AID 1347397); conditions: Potency: AChE enzyme activity inhibition; outcome: AChE enzyme activity inhibition; also: nearly all actives have a fitted effect of over 55% in size
Outline: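 Human recombinant acetylcholinesterase; substrate acetylthiocholine; thiocholine quantified with DTNB (colorimetric). Compound preincubation 30 min RT; reaction 10 min RT.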

[3] = target: Acetylcholinesterase (Homo sapiens) (UniProt P22303); experiment: Acetylcholinesterase (AChE) small molecule antagonists: fluorescence cell-based qHTS assay (AID 1347398); conditions: Potency: AChE activity; outcome: AChE activity; also: nearly all actives have a fitted effect of over 50% in size
Outline: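 Thiocholine generated from acetylthiocholine by SH-SY5Y cell AChE is detected with Thiolite Green (Ex/Em 490/520 nm) after 40 min at room temperature, following 30 min compound pretreatment at 37 C.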

[4] = target: Acetylcholinesterase (Homo sapiens) (UniProt P22303); experiment: Acetylcholinesterase (AChE) small molecule antagonists: enzyme-based qHTS assay with human liver microsomes (AID 1347399); conditions: Potency: qHTS inhibition; outcome: qHTS inhibition; also: nearly all actives have a fitted effect of over 60% in size
Outline: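 Recombinant human AChE (50 mU/mL in the enzyme mix) and human liver microsomes (0.25 mg/mL final) were preincubated with compound and NADPH (0.25 mg/mL final) for 30 min at 37 C. Acetylthiocholine/DTNB was then added; thiocholine was read colorimetrically after 10 min at room temperature.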
% is scaled to controls: 0 for no effect and ±100 for the full control effect.

Sequence of Acetylcholinesterase (Homo sapiens) (P22303 whole entry, looked up): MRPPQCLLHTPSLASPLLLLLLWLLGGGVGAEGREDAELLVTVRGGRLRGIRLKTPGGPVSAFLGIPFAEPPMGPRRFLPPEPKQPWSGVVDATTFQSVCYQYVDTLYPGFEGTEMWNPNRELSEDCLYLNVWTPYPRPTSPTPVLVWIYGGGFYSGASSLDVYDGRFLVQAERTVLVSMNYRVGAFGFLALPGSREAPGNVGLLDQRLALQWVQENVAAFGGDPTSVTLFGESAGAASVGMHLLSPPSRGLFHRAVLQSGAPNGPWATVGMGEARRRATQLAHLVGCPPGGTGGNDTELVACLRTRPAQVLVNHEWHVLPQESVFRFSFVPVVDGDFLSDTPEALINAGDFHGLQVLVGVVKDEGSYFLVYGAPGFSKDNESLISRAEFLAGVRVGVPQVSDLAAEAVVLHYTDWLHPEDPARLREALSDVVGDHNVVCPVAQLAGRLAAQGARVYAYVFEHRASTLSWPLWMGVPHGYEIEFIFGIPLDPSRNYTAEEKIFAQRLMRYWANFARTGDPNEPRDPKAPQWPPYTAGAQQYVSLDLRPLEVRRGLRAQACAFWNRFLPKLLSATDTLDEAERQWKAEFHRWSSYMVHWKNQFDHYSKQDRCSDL

CCCCCCCCCCCCCCCC
inactive: Potency [1] | Potency [2] | Potency [3] | Potency [4]

O=S(=O)(O)c1cc(O)c2ccc(Nc3ccccc3)cc2c1
inactive: Potency [1] | Potency [2] | Potency [3] | Potency [4]

O=C1Cc2ccccc2N1c1c(Cl)cccc1Cl
inactive: Potency [1] | Potency [2] | Potency [3] | Potency [4]

NC(=O)c1ccccc1
inactive: Potency [1] | Potency [2] | Potency [3] | Potency [4]

CCN(CC)C(=O)N(CC)CC
inactive: Potency [1] | Potency [2] | Potency [3] | Potency [4]

CC1(C)S[C@@H]2[C@H](N=CN3CCCCCC3)C(=O)N2[C@H]1C(=O)O
inactive: Potency [1] | Potency [2] | Potency [3] | Potency [4]

COc1cccc(O)c1O
inactive: Potency [1] | Potency [2] | Potency [3] | Potency [4]

C=C(C)[C@@H]1CCC2=CCC[C@@H](C)[C@]2(C)C1
inactive: Potency [1] | Potency [2] | Potency [3] | Potency [4]

CC1=CCC(=C(C)C)CC1
inactive: Potency [1] | Potency [2] | Potency [3] | Potency [4]

O=C1CCCCO1
inactive: Potency [1] | Potency [2] | Potency [3] | Potency [4]

Cc1ccc(=O)n(-c2ccccc2)c1
inactive: Potency [1] | Potency [2] | Potency [3] | Potency [4]

CCOCN(C(=O)CS(=O)(=O)O)c1c(C)cccc1CC
inactive: Potency [1] | Potency [2] | Potency [3] | Potency [4]

c1ccc2occc2c1
inactive: Potency [1] | Potency [2] | Potency [3] | Potency [4]

COC(=O)c1cccc(Cl)c1
inactive: Potency [1] | Potency [2] | Potency [3] | Potency [4]

CCCCCCCCCCCCCC=O
inactive: activity, negative = inhibition [1] 1.02% [at 10.5 µM] | activity change, negative = inhibition [2] 0.138% [at 10.5 µM] | activity change, negative = inhibition [3] 1.81% [at 10.5 µM] | activity change, negative = inhibition [4] -0.486% [at 10.5 µM]

Cc1ccc(O)cn1
inactive: Potency [1] | Potency [2] | Potency [3] | Potency [4]

Cc1cc(=O)c2c(O)c3c(O)cc(=O)c4c3c3c(cc(O)c1c23)C(C)(C)C=4O
inactive: activity, negative = inhibition [1] 0.337% [at 23.6 µM] | activity change, negative = inhibition [2] 2.31% [at 23.6 µM] | activity change, negative = inhibition [3] 7.09% [at 23.8 µM] | activity change, negative = inhibition [4] 0.168% [at 23.6 µM]

CC(C)NC(=O)c1ccc(C=O)cc1
inactive: Potency [1] | Potency [2] | Potency [3] | Potency [4]

O=C[C@H](O)[C@@H](O)[C@H](O)[C@H](O)CO
inactive: Potency [1] | Potency [2] | Potency [3] | Potency [4]

CCC(O)CO (stereo not given)
inactive: Potency [1] | Potency [2] | Potency [3] | Potency [4]

CC(C)(CCl)c1ccccc1
inactive: Potency [1] | Potency [2] | Potency [3] | Potency [4]

CCOC(=O)c1cnc2c(cnn2CC)c1NN=C(C)C
inactive: Potency [1] | Potency [2] | Potency [3] | Potency [4]

NS(=O)(=O)c1cc(C2(O)NC(=O)c3ccccc32)ccc1Cl (stereo not given)
inactive: Potency [1] | Potency [2] | Potency [3] | Potency [4]

CC[C@@H]1C[C@H](N(Cc2cc(C(F)(F)F)cc(C(F)(F)F)c2)C(C)=O)c2cc(C(F)(F)F)ccc2N1C(=O)OC(C)C
inactive: Potency [1] | Potency [2] | Potency [3] | Potency [4]

N#CC1(N)CCCCC1
inactive: Potency [1] | Potency [2] | Potency [3] | Potency [4]

CCCN(CCC)CCc1cccc2c1CC(=O)N2
inactive: Potency [1] | Potency [2] | Potency [3] | Potency [4]

NC(=O)CCCCC(N)=O
inactive: Potency [1] | Potency [2] | Potency [3] | Potency [4]

CCCCNC1CC(C)(C)NC(C)(C)C1
inactive: Potency [1] | Potency [2] | Potency [3] | Potency [4]

CNCC(O)c1ccc(O)c(O)c1 (stereo not given)
inactive: outcome [1] | outcome [2] | outcome [3] | outcome [4]

CC(=O)Oc1ccc(C(C)=O)cc1
inactive: Potency [1] | Potency [2] | Potency [3] | Potency [4]
